Assay results published in PubChem BioAssay (Tox21).
Results filed as inconclusive are left out. The source made the active and inactive calls. The call rests on the fitted dose curve.

assay: p53 small molecule agonists, cell-based qHTS assay with rat liver microsomes (AID 1963578); settings: HCT-116 p53RE-bla, beta-lactamase ratio, 16 h; series mostly up to 66 µM; activation: at the top concentration
Method in brief: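 Fluorescence from a beta-lactamase reporter under a p53 response element was measured after cells had been incubated 16 h at 37 C with test compound and rat liver microsomes plus NADPH (0.5 mg/mL final each).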
On the % scale 0 is the no-effect control and ±100 the full control effect.

Row | SMILES | activation | Potency
1 | OCCOc1ccc(OCCO)cc1 | -1.98% (inactive) | 
2 | N#CCC(=O)O |  | inactive
3 | Nc1ncnc2c1ncn2[C@@H]1O[C@H](COP(=O)(O)O)[C@@H](O)[C@H]1O | 3.07% [at 30.3 µM] (inactive) | 
4 | CCc1ccc(C)nc1 | -1.43% (inactive) | 
5 | CN(C)c1ccc(/C=C/c2ccc([N+](=O)[O-])cc2)cc1 | -4.52% [at 5.99 µM] (inactive) | 
6 | C/C=C(\C)C(=O)OC/C=C(\C)CCC=C(C)C | 0.291% (inactive) | 
7 | CC(=O)/C=C/C1C(C)=CCC(C)C1(C)C (centres undefined) | 3.29% (inactive) | 
8 | Cc1cccc(C)c1NC(=O)CC12CCCN1CCC2 | -3.51% [at 30.3 µM] (inactive) | 
9 | CC(=O)N1CCN(c2ccc(O)cc2)CC1 | 1.81% [at 30.3 µM] (inactive) | 
10 | C=C(C)C(=O)OCCCCCCOC(=O)C(=C)C | -6.28% (inactive) | 
11 | O=C1CCN(c2ccccc2)N1 | 1.46% (inactive) | 
12 | Cl/C(=C\n1cncn1)c1ccc(Cl)cc1Cl | -1.15% [at 30.3 µM] (inactive) | 
13 | COc1cc(C(=O)N2CCCCCCC2)cc(OC)c1OC | -3.83% [at 30.3 µM] (inactive) | 
14 | COC(=O)N[C@H](C(=O)N[C@@H](Cc1ccccc1)[C@@H](O)CN(Cc1ccc(-c2ccccn2)cc1)NC(=O)[C@@H](NC(=O)OC)C(C)(C)C)C(C)(C)C | -3.35% [at 30.3 µM] (inactive) | 
15 | Clc1nc2ccccc2s1 | 0.0551% (inactive) | 
16 | COC(=O)Nc1nc2ccc(Sc3ccccc3)cc2[nH]1 | -3.03% [at 30.3 µM] (inactive) | 
17 | CN1N=C(C(N)=O)CCC1=O | 1.86% [at 30.3 µM] (inactive) | 
18 | CCCCC(CC)CCC(CC(C)C)OS(=O)(=O)O (centres undefined) | -2.03% (inactive) | 
19 | CSc1cnccn1 | -2.23% (inactive) | 
20 | CCCCCCCOC(=O)c1ccccc1C(=O)OCCCCCCC | -0.129% (inactive) | 
21 | CC1CC(=O)CC(C)(C)C1 (centres undefined) | -1.45% (inactive) | 
22 | O=[Si]=O | -3.14% (inactive) | 
23 | CCCCCCCC(OC)OC | -0.404% [at 30.3 µM] (inactive) | 
24 | NS(=O)(=O)c1cc2c(cc1Cl)NC(CC1CCCC1)NS2(=O)=O (centres undefined) | -0.444% [at 30.3 µM] (inactive) | 
